According to PubChem BioAssay:
Active and inactive are the calls of the source.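 Rule for the calls, unless noted: active = fluorescence slope after compound addition differing from the mean of all screened samples at 99.7% confidence, in either direction; inactive = the rest.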

What was measured:
[1] = inhibitors of TNFa-induced NFkB p65 translocation, primary screen, imaging, HUVEC, MLSMR starter and 10KST1 sets (AID 438;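 active = inhibition above 20% together with a positive visual image hit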;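 note: compound added about 3h40 before a 20 min TNFalpha stimulation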;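 for inhibition: signal is the nuclear over cytoplasmic p65 intensity ratio per well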); settings: HUVEC TNFa-induced p65 nuclear translocation; cell count: measured here: nuclei count (cytotoxicity indicator), at 2.08 µM; inhibition: at 2 µM, stronger effect = higher value, 0% TNFa-plus-vehicle, 100% no-TNFa wells
[2] = inhibitors of mutant huntingtin aggregation, primary screen, imaging, exon1htt(103Q)mCFP cells, high-content imaging (AID 483;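 active = visual image review flags a hit and inhibition of aggregation exceeds 20%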;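 note: compound exposure lasted 3 days before fixation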;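 for nuclei count: percent of the per-plate median nuclei count of sample wells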); settings: exon1htt(103Q)mCFP cell line, aggregate imaging, at 2 µM; inhibition of aggregation: stronger effect = higher value; nuclei count: measured here: cell count, toxicity
[3] = inhibitors of E-selectin induction by TNFa, primary screen, imaging, HUVEC, immunofluorescence, MLSMR starter and 10KST1 sets (AID 487;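 active = visually confirmed hit in the image check and inhibition above 20%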;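 for inhibition: signal is fraction of cell area covered by stained E-selectin grains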;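 for nuclei count: 100% = median nuclei count of all wells on the same plate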); settings: HUVEC TNFalpha-induced E-selectin immunofluorescence imaging, at 2 µM; inhibition: stronger effect = higher value; nuclei count: measured here: cell number, toxicity
[4] = target: Voltage-gated potassium channel subunit beta-2 (Rattus norvegicus) (UniProt P62483); assay: KvBeta enzyme negative modulators, primary screen, biochemical, NADPH fluorescence (AID 622;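 active = fluorescence slope higher than the sample average by over 3 SD, cut at about -0.22 in these data, passing the limit was not always enough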;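 note: slope of raw intensity against log time taken from 70 to 1610 s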); settings: recombinant KvBeta, 4-cyanobenzaldehyde reduction, at 10 µM, stronger effect = higher value
Voltage-gated potassium channel subunit beta-2 (Rattus norvegicus), sequence (P62483 whole entry, looked up): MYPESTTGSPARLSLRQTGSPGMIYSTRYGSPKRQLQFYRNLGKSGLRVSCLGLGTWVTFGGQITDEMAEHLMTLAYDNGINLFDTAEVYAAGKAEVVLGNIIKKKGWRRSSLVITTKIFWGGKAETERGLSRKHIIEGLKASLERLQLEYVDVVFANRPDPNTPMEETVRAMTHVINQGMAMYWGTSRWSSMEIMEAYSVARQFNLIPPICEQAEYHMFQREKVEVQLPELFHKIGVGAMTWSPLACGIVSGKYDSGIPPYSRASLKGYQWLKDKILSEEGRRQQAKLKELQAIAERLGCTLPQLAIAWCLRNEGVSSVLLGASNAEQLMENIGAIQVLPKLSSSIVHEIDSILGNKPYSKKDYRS

[5] = target: Voltage-gated potassium channel subunit beta-2 (Rattus norvegicus) (UniProt P62483); assay: KvBeta positive modulators, primary screen, biochemical, NADPH fluorescence (AID 623;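 active = NADPH fluorescence slope more negative than the mean of all samples by about 3 SD, 99.7% confidence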;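 note: fluorescence intensity change per second fitted from 20 to 320 s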); settings: Recombinant KvBeta, NADPH fluorescence decrease slope, 10 min; at 10 µM; stronger effect = lower value
[6] = target: Alpha-2C adrenergic receptor (Homo sapiens) (UniProt P18825); assay: modulators of alpha2C/GIRK thallium flux, primary screen, cell-based, HEK293 alpha2C/GIRK1/2 (AID 624); settings: thallium flux BTC fluorescence, at 10 µM, actives lie on both sides;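 note: slope of fluorescence ratio to pre-addition baseline per second over 15 to 24 s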
Alpha-2C adrenergic receptor (Homo sapiens), sequence (P18825 whole entry, looked up): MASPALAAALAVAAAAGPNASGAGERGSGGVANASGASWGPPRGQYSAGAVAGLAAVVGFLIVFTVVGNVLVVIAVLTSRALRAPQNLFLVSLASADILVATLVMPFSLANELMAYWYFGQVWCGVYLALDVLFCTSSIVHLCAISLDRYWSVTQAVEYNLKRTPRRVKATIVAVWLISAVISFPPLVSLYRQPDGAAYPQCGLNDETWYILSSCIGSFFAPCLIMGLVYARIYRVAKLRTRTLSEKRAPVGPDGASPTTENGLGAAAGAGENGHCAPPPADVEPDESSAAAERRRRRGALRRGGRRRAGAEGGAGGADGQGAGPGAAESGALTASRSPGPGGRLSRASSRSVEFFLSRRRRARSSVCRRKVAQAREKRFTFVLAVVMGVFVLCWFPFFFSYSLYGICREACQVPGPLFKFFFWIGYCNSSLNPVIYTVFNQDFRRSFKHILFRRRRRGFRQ

[7] = inhibitors of Sendai virus-induced IRF3 signaling, primary screen, TLR/RLR signaling modifier project, cell-based, Sendai virus stimulus, luciferase, 10K MLSCN set (AID 602276;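 active = inhibition at or above 50% at 10 µM; inactive = inhibition below 50%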;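 note: firefly luciferase from ISG56 promoter only with Renilla not read in this screen; 0% = Sendai virus plus DMSO and 100% = medium plus DMSO without virus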); settings: HEK293 RL24 IRF3 luciferase reporter, at 10 µM, stronger effect = higher value
[8] = inhibitors of poly I:C-induced TLR3 signaling, primary screen, cell-based, poly I:C stimulus, luciferase, 10K MLSCN set (AID 602277;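 active = inhibition of the reporter signal at or above 50%; inactive = inhibition below 50%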); settings: HEK293-TLR3 RL24 IRF3 luciferase reporter, at 10 µM, stronger effect = higher value

Row | SMILES | cell count [1] | inhibition [1] | inhibition of aggregation [2] | nuclei count [2] | inhibition [3] | nuclei count [3] | fluorescence slope [4] | NADPH fluorescence slope [5] | slope [6] | inhibition [7] | inhibition [8]
1 | COc1ccc(NC(=O)C(C)Oc2ccc(/C(C)=N\O)cc2)cc1 (centres undefined) | 581 | 2.7% (inactive) | 13.8% (inactive) | 114% | 24.1% (inactive) | 105% | -0.307 (inactive) | 3.7e-05 (inactive) | 0.00609 (inactive) | 14.5% (inactive) | 19.2% (inactive)
2 | Cc1ccc(NC(=O)C2CC=CCC2C(=O)N2CCCCC2)cc1 (centres undefined) | 636 | -23.5% (inactive) | -67% (inactive) | 66.9% | -9.5% (inactive) | 94.3% | -0.499 (inactive) | -2.1e-05 (inactive) | 0.00665 (inactive) | -0.377% (inactive) | 26.9% (inactive)
3 | COC(=O)C1=C(C)NC(=O)C1(Nc1ccc(Cl)cn1)C(F)(F)F (centres undefined) | 324 | 1.8% (inactive) | 3.9% (inactive) | 95.1% | -63.7% (inactive) | 125% | -0.317 (inactive) | -1.2e-05 (inactive) | 0.00613 (inactive) | 13.8% (inactive) | 32.2% (inactive)
4 | Cc1cc(-n2c(C)cc(C(=O)CSc3nc4ccccc4c(=O)n3Cc3ccco3)c2C)no1 | 288 | -8.6% (inactive) | 8.4% (inactive) | 95% | -104% (inactive) | 96.6% | -0.441 (inactive) | -2e-05 (inactive) | 0.00698 (inactive) | 8.08% (inactive) | -48.8% (inactive)
5 | CCOC(=O)C(C#N)C(c1cccnc1)c1c(C)[nH][nH]c1=O (centres undefined) | 710 | -7.5% (inactive) | -3.8% (inactive) | 93% | -131% (inactive) | 101% | -0.325 (inactive) | -3.9e-05 (inactive) | 0.0052 (inactive) | 6.49% (inactive) | 9.18% (inactive)
6 | O=C(NCC1CCCO1)C1CCCN(S(=O)(=O)c2cccc3nsnc23)C1 (centres undefined) | 801 | -1.6% (inactive) | 30.3% (inactive) | 122% | -30.2% (inactive) | 114% | -0.434 (inactive) | 6e-05 (inactive) | 0.00536 (inactive) | 0.526% (inactive) | -1.36% (inactive)
7 | CCc1ccccc1OCCCCN1CCCC1 | 454 | -4.1% (inactive) | 10.6% (inactive) | 89.5% | -88.7% (inactive) | 75.1% | -0.518 (inactive) | -4.4e-05 (inactive) | 0.00548 (inactive) | -4.55% (inactive) | -12.9% (inactive)
8 | CC(C)(C)NC(=O)CN(C(=O)CS(=O)CC(=O)Nc1ccc(F)cc1)c1ccc(Cl)cc1 (centres undefined) | 879 | -4.2% (inactive) | 3.2% (inactive) | 66.8% | -9.8% (inactive) | 118% | -0.35 (inactive) | 1.3e-05 (inactive) | 0.00479 (inactive) | 19.1% (inactive) | 19.5% (inactive)
9 | CCOCC(=O)Nc1nc2c(s1)C(=O)CC(C)(C)C2 | 921 | 0.6% (inactive) | -38% (inactive) | 144% | -70.4% (inactive) | 122% | -0.541 (inactive) | 2.2e-05 (inactive) | 0.00739 (inactive) | 12.5% (inactive) | 39% (inactive)
10 | CCN(CC)S(=O)(=O)c1ccc(NC(=O)CN(c2cccc(F)c2)S(C)(=O)=O)cc1 | 426 | 1.1% (inactive) | -25.1% (inactive) | 107% | -25.3% (inactive) | 98.6% | -0.449 (inactive) | 2.5e-05 (inactive) | 0.00334 (inactive) | 8.61% (inactive) | 18.3% (inactive)
11 | Cn1c(SCC(=O)N2CCN(c3cccc(Cl)c3)CC2)nnc1-c1ccncc1 | 689 | -5.1% (inactive) | -15% (inactive) | 104% | -92% (inactive) | 142% | -0.373 (inactive) | 2.3e-06 (inactive) | 0.00664 (inactive) | 1.74% (inactive) | -27.2% (inactive)
12 | c1coc(CN2CN=C(Nc3nc4ccccc4s3)NC2)c1 | 604 | -1.5% (inactive) | -13.8% (inactive) | 106% | 13.3% (inactive) | 109% | -0.357 (inactive) | -2.5e-05 (inactive) | 0.00455 (inactive) | -12.9% (inactive) | -7.25% (inactive)
13 | O=C(CSc1nnc2ccccn12)c1ccccc1 | 535 | 7.7% (inactive) | 2.2% (inactive) | 105% | 23.4% (inactive) | 70.9% | -0.46 (inactive) | 4e-05 (inactive) | 0.00782 (inactive) | -34.1% (inactive) | -86.4% (inactive)
14 | CCN1CCN(C(=O)Cn2ncc3ccsc3c2=O)CC1 | 697 | -1.8% (inactive) | 27.4% (inactive) | 96.5% | -54.3% (inactive) | 120% | -0.571 (inactive) | -8e-06 (inactive) | 0.00578 (inactive) | 3.05% (inactive) | 26.3% (inactive)
